G9a inh: G9a (human) methyltransferase inhibition | Q96KQ7 | G9a H3K9 monomethylation, AlphaScreen, 2 h | Potency, µM (series often up to 102 µM), inactives show at the highest dose activity, negative = inhibition, hits mostly inhibitors | 350,000 compounds, 8.8% hits; further: on the % scale 0 is the no-effect control and ±100 the full control effect; nearly all actives have a fitted effect of over 75% in size
Target sequence (Q96KQ7 913-1193 limits assumed): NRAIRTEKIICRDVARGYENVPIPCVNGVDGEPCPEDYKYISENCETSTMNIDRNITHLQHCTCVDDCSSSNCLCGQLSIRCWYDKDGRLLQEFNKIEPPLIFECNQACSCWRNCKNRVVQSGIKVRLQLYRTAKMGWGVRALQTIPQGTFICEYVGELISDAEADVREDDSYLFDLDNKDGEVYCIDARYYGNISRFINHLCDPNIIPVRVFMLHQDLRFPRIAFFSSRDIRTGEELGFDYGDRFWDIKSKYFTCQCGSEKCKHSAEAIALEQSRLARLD
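G9a (20 nM) preincubated 15 min RT with compounds, then 500 nM biotinylated H3K9 peptide and 20 uM SAM added; 2 h RT reaction. Monomethyl-H3K9 product detected by AlphaScreen with anti-H3K9me1 antibody, streptavidin donor and anti-rabbit IgG acceptor beads.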
JMJD2A Tudor inh: JMJD2A Tudor domain (human) inhibition; O75164; AlphaScreen JMJD2A-Tudor / H3K4me3 peptide binding; Potency, µM (highest dose often 114 µM), without a hit: at the top dose activity change, negative = inhibition, actives largely listed as inhibitors; 390,000 compounds, 4.4% hits; further: on the % scale 0 is the no-effect control and ±100 the full control effect; nearly all actives have a fitted effect of over 50% in size
Sfp inh: Sfp phosphopantetheinyl transferase inhibition; Q9F4F7; Biochemical Sfp PPTase activity, qHTS; Potency, µM, without a hit: largest response in the series, negative = inhibition, most hits filed as inhibitors; 310,000 compounds, 3.5% hits;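 further: the enzyme is Sfp with the accession as filed and its product quenches rhodamine fluorescence; 0% = enzyme reaction without inhibitor and -100% = no enzyme wells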
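Reaction rates are the 30-min fluorescence difference (ex 525, em 598 nm) in wells containing 15 nM Sfp, 5 uM rhodamine-CoA and 12.5 uM BHQ-2-YbbR at pH 7.6 with 10 mM MgCl2.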
BAZ2B block: blocks human BAZ2B; Q9UIF8; 360,000 compounds, 4.4% hits; AlphaScreen BAZ2B-H3K14Ac peptide displacement; Potency, µM (titrated, usually from 114 µM), inactives show top-dose activity change, negative = inhibition, actives largely listed as inhibitors; further: on the % scale 0 is the no-effect control and ±100 the full control effect; nearly all actives have a fitted effect of over 60% in size
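In this displacement format the biotinylated H3(5-23) peptide acetylated at Lys14 serves as ligand at 50 nM, with BAZ2B at 50 nM in PBS pH 7.4 containing 0.01% Tween-20. Donor and acceptor beads are 10 ug/mL final.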
HP1b chromo inh: inhibitors of HP1-beta chromodomain binding to methylated histone tails | AlphaScreen HP1-beta / biotin-H3K9me3 peptide binding | Potency, µM (highest dose often 114 µM), without a hit: at the highest dose activity change, negative = inhibition, usual class: inhibitors | 390,000 compounds, 0.56% hits; further: nearly all actives have a fitted effect of over 70% in size
Target sequence (P83916 whole entry, looked up): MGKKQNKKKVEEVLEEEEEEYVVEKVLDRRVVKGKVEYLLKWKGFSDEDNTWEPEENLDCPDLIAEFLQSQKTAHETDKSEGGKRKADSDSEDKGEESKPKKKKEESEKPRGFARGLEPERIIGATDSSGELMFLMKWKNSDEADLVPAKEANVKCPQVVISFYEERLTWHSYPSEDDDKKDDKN
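Compound inhibition of the preformed complex between 50 nM HP1-beta and 50 nM biotinylated H3K9me3 peptide was read by AlphaScreen. Buffer was PBS pH 7.4 with 0.01% Tween-20. Incubations ran 30 min at room temperature, with 10 ug/mL donor/acceptor beads.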
PLK1 PBD block: blocks phosphopeptide binding to human PLK1 polo-box domain | Plk1 PBD binding of FITC phosphopeptide, fluorescence polarization | Potency, µM, without a hit: max response, negative = inhibition, usual class: inhibitors | 360,000 compounds, 2.8% hits; further: series mostly up to about 57 µM; on the % scale 0 is the no-effect control and ±100 the full control effect; nearly all actives have a fitted effect of over 65% in size
The depositor's hits bear a star; u = inconclusive; x = not tested or not shown; [ ] = remark or other dose. The list is not random: actives were taken first. Their share in the collection is about 12%. The call rests on the fitted dose curve; in most records, active means well fitted curve in the direction sought with a large enough effect; inconclusive means small, poorly fitted or top-dose-only effect, or another doubt; inactive means no such curve, though single readings can be large; an effect the other way counts as inactive or inconclusive. Potency means the concentration at half of the fitted maximal effect.

SMILES | G9a inh | JMJD2A Tudor inh | Sfp inh | BAZ2B block | HP1b chromo inh | PLK1 PBD block
COc1ccc2nc(C)c3c(c2c1)OC(C(C)(Cl)Br)C3 (centres undefined) | -7% | -9% | 7% | -13% | 22% | -1%
CCOC(=O)N1CCC(NC(=O)C2CCN(C(=O)N3CCOc4ccccc43)CC2)CC1 | 0%[12.7 µM] | 100µM* | -6% | 30% | 3% | u
CCN1CCN(CCNC(=O)Nc2ccc([N+](=O)[O-])cc2)CC1 | -42% | 8% | 0% | -6% | 28% | 2%
CCc1ccc(NC(=S)Nn2cnnc2)cc1 | 7.9µM* | 79µM* | 14µM* | -26% | u | 17µM*
Cc1cc(Cl)ccc1NNC(=O)c1c(C)noc1C | 2.8µM* | 79µM* | 0% | -16% | -7% | u
OCCCn1c(CCNc2nc(-c3ccc(F)cc3)cs2)nc2cc(C(F)(F)F)ccc21 | x | -35% | x | x | 27% | -24%
CCN=c1scc(C)n1/N=C/c1cc(Br)c(O)c(OC)c1 | 10µM* | 79µM* | -24% | 13µM* | u | -14%
O=C(COC(=O)c1cc(-c2cccs2)nn1-c1ccccc1)Nc1ccc(Cl)c([N+](=O)[O-])c1 | 40µM* | -18% | 18% | 1% | 11% | 4%
CCOc1cc(S(=O)(=O)N(CC)CC)ccc1F | -37%[59 µM] | 12% | 8% | u | 24% | -11%
COc1cc2nc(=S)n(CCCN3CCOCC3)c(N)c2cc1OC | u | -16% | 50µM* | -21% | 22% | -11%
COc1ccc(C(C)C)cc1S(=O)(=O)n1ccnc1C | -1% | -4% | 10% | 2% | 27% | -1%
CCc1nnc(NC(=O)CSc2ncc(-c3ccccc3)n2CC)s1 | 4%[59 µM] | u | -7% | u | 3% | -5%
CCN1CCN(S(=O)(=O)c2ccc(S(=O)(=O)NC3CC3)cc2)CC1 | 50µM* | -5% | 2% | -14% | 27% | -1%
CCCOc1ccc(NC(=O)CC2C(=O)N(c3ccc(OC)cc3)C(=O)N2CCc2ccncc2)cc1 (centres undefined) | u | -16% | x | -22% | 10% | x
CCOC(=O)c1sc(NC(=O)CC)c(C#N)c1C | -33% | -3% | 10% | -3% | 36% | 1%
O=C(C[n+]1ccn(CCCNP2(=O)C=C(c3ccccc3)OC(c3ccccc3)=C2)c1)c1cccs1 | u | -22% | -10% | -26% | 16% | 1%
Cn1cccc1C(=O)N1CCC[C@@]2(CCN(c3ccncc3)C2)C1 | -3%[12.7 µM] | x | -8% | x | x | x
CCc1ccc(C(=O)c2cn(CC(=O)Nc3cccc(OC)c3)c3ccc(OC)cc3c2=O)cc1 | 10µM* | 11µM* | x | 50µM* | 3% | x
FC(F)(F)c1ccc2c(c1)C1C=CCC1C(c1ccncc1)N2 (centres undefined) | u | u | -7% | 45µM* | -8% | -25%
CC(C)(C)c1ccc(/C=N/N2CCN(c3ccccn3)CC2)cc1 | x | -25% | -1% | -14% | -5% | 5%
Cn1c(=O)[nH]c(=O)c2c1nc(Br)n2C/C=N/Nc1ccccc1 | u | -31% | 56µM* | u | 37% | -2%
CN(C)c1ccc(N=Cc2nc(-c3ccccc3)oc2OC(=O)c2cccc(Cl)c2)cc1 | 8.9µM* | -25% | u | -11% | -1% | 3%
Cc1ccc(-c2nnn(CC(=O)N3CCCCC3)n2)cc1 | 20%[0.501 µM] | -1% | 3% | 4% | 28% | 0%
Cc1ccc(CNc2ccc(O)cc2)cc1 | u | 50µM* | u | 32µM* | -73% | u
O=C(Nc1cccc(S(=O)(=O)NC2=NCCCCC2)c1)c1cc(-c2ccncc2)nc2ccccc12 | -36% | -32% | 2% | x | 7% | -2%
SMILES | G9a inh | JMJD2A Tudor inh | Sfp inh | BAZ2B block | HP1b chromo inh | PLK1 PBD block
CCOC(=O)c1c(NC(=O)CSc2nc3ccccc3s2)sc(C(C)=O)c1C | 44% | -1% | 11% | 2% | 12% | -6%
N/C(=N\O)c1ccc(N2CCN(c3ncccc3C(F)(F)F)CC2)nc1 | x | -15% | -2% | -9% | 3% | 7%
Cc1ccc(C)c(N2CCN(C(=O)c3cc4c(=O)oc5ccccc5c4s3)CC2)c1 | -1%[59 µM] | 4% | x | 1% | 31% | x
O=C(O)CC1S/C(=N/N=C/c2ccccn2)NC1=O (centres undefined) | -4% | 79µM* | 16% | 45µM* | 59% | -6%
CCOC(=O)c1cnc2ccc(C)cc2c1NCCO | 7%[59 µM] | -11% | 16% | 6% | 28% | -1%
S=C(NCc1ccco1)Nc1cc(-c2ccccc2)[nH]n1 | -151%[59 µM] | u | 1% | 40µM* | u | -16%
CCOc1cc(C(=O)Nc2ccc3oc(-c4ccc(CC)cc4)nc3c2)cc(OCC)c1OCC | -31%[59 µM] | -9% | x | -12% | 21% | x
Cc1nc(C(=O)NCCO)cc2c1[nH]c1ccccc12 | 12% | -12% | 9% | -18% | 22% | -4%
COc1ccccc1/C=C/C(=O)OCc1nc2ccccc2c(=O)[nH]1 | -6%[0.0925 µM] | -9% | -7% | 16% | 8% | -8%
CC(=O)c1nnn(-c2ccc([N+](=O)[O-])cc2C)c1C | -37% | -32%[11.4 µM] | 7% | -14% | u | 24µM*
CN(Cc1ccccc1N1CCCC1)C(=O)c1cc2ccccc2o1 | x | 40µM* | x | x | u | 2%
CCOc1cccc2cc(C(=O)NCc3ccccc3)c(=N)oc12 | -3% | 1% | -2% | 0% | 54% | -2%
CCC(C)N(C(=O)COC(=O)COc1c(C)cc(C)cc1C)C1CCS(=O)(=O)C1 (centres undefined) | -1% | -17% | x | 10% | 10% | -9%
COc1ccc(N2CCN(C(=O)c3ccc(CS(=O)(=O)c4ccc(OC)cc4)o3)CC2)cc1 | 40µM* | -26% | 3% | u | 0% | -12%
CC(=O)c1ccc(N2CCN(S(=O)(=O)c3ccc4c(c3)CC(=O)N4)CC2)cc1 | x | -29%[229 µM] | 18% | 1% | 44% | -12%
O=C1c2ccccc2C(=O)c2c1cccc2N(CCO)CCO | 45µM* | u | 21% | 50µM* | u | -21%
Cc1ccc(CN(Cc2ccco2)C(=O)COc2c(C)cc(C)cc2C)cc1 | 38%[59 µM] | 12% | x | 34% | 42% | x
COc1ccc(C(=O)NNc2ncnc3c2cnn3-c2cccc(Cl)c2)cc1OC | 16%[59 µM] | -28% | x | 1% | 41% | x
O=C(Oc1cccc(C(=S)N2CCOCC2)c1)c1cccc([N+](=O)[O-])c1 | 45µM* | -32% | -22% | -38% | -19% | -25%
